# Source: the supplement of paper PMC6555819
# What was measured:
# Assay in all cases: PBM binding z-score (relative to random genomic background probes); higher = stronger binding; sequences stand for … in GC…GCGATTGACAGCGTAGAATGAAGG
# [1] = system: FXR:RXRa (NR concentration 270 nM, RXRa partner concentration 90 nM)
# Procedure, shortened: (§1)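 For binding z-scores, the reference was random background probes on custom Agilent 4×180K protein-binding microarrays. These arrays were incubated 1 h with ligand-free nuclear receptor dimers in PBS pH 7.4, 2% milk, 0.02% Triton X-100, 1 mM DTT, 0.2 mg/mL BSA and 0.4 mg/ml salmon testes DNA. Fluorescence was scanned after antibody detection of each partner (one per run) and regression-normalized.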
# [2] = system: LXRa:RXRa (NR concentration 270 nM, RXRa partner concentration 90 nM)
# Procedure, shortened: as §1
# [3] = system: LXRa homodimer (NR concentration 270 nM)
# Procedure, shortened: as §1
# [4] = system: LXRb:RXRa (NR concentration 270 nM, RXRa partner concentration 90 nM)
# Procedure, shortened: as §1
# [5] = system: LXRb homodimer (NR concentration 270 nM)
# Procedure, shortened: as §1
# [6] = system: PPARa:RXRa (NR concentration 270 nM, RXRa partner concentration 90 nM)
# Procedure, shortened: as §1
# [7] = system: PPARg:RXRa (NR concentration 180 nM, RXRa partner concentration 90 nM)
# Procedure, shortened: as §1
# [8] = system: PPARg:RXRa 270nM:90nM, anti-RXR (NR concentration 270 nM, RXRa partner concentration 90 nM)
# Procedure, shortened: as §1
# [9] = system: PPARg:RXRa 30nM:10nM, anti-RXR (NR concentration 30 nM, RXRa partner concentration 10 nM)
# Procedure, shortened: as §1
# [10] = system: PPARg:RXRa 90nM:30nM, anti-RXR (NR concentration 90 nM, RXRa partner concentration 30 nM)
# Procedure, shortened: as §1
Sequence,PBM binding z-score [1],PBM binding z-score [2],PBM binding z-score [3],PBM binding z-score [4],PBM binding z-score [5],PBM binding z-score [6],PBM binding z-score [7],PBM binding z-score [8],PBM binding z-score [9],PBM binding z-score [10]
CCTGCTAGGTCATGGTTAGCTAATCTACAGTATG,3.74,2.32,-0.0293,1.71,-0.265,3.76,2.65,3.06,0.508,2.06
ACTATTAGTTGACTGAGGGCAACCGATACGACGC,0.492,0.678,0.199,0.459,0.656,0.506,0.804,0.0428,0.173,0.117
ATACCAAGGTGATCGTGATGTCGTTGATACTAAC,0.333,0.0372,0.013,0.116,-0.0295,0.0573,0.279,0.281,0.217,0.0356
TCTAGTTGGTCAAAGGTTACACACTCGAAATGCG,2.63,3.13,1.38,3.04,0.929,5.08,9.84,8.86,8.99,9.47
GGAACGAGGGCAAAGTTGCTAGCATCTGTCGACG,0.659,0.547,-0.512,0.42,-0.761,2.65,3.83,5.03,2.76,5.06
CGTCCAAGGTGAAAGGTCAGTGAAGAGATGACGG,4.63,4.11,0.846,3.61,-0.321,6.01,9.57,8.09,7.25,8.46
CCTGCTAGGTCAATGGTAAGCTAAAGCAGCTCGC,2.96,2.11,-0.107,1.19,-0.205,2.84,2.52,2.98,0.395,2.09
GGAACGTGGGCATTCGAGTTGATAGCATGGCGAT,-0.541,-0.612,-0.683,-1.02,-1.01,-1.09,0.22,-0.631,-0.7,-0.858
CGTCCAAGGTCAAAGGTCAGTGGAGAGATGACGG,8.17,6.91,3.66,6.84,2.07,7.16,10.7,9.05,8.08,9.59
TAGCCTAGCTCAGATCGGGCCAGTATACGCTATA,-0.961,-1.35,-1.07,-1.25,-1.34,-1.21,-0.0455,-0.972,-0.749,-0.992
ACTTACGCGTCAACGAGGTTATAGCACGCGTATA,0.0989,0.589,-0.0981,0.964,0.0457,1.35,0.862,0.282,0.115,0.253
TTACCAGGGTGAGCTGAGGTCGTTGATCCAACTC,1.3,1.44,-0.264,0.797,-1.42,1.87,0.186,1.08,-0.0751,0.766
CGAACTAGATCAGAACAGGACAGTGAAGGATGAT,-0.267,-0.369,-0.16,-0.794,-0.0768,-0.51,0.886,-0.506,0.112,-0.125
ATCTCAAGGTAAAGTTCAGTGAAAGATCGATAGA,1.67,2.17,1.5,1.42,0.854,2.22,1.97,3.4,1.67,2.73
CATACAGGGTCAGCTAGGCCAGAGCAGGGACGGC,4.49,3.07,-0.271,2.11,0.561,4.35,3.33,3.05,0.789,1.85
CAAACTAGGTCAAGTGGTCAAAGTCCGCTTCCCG,4.81,3.79,1.15,2.42,0.597,5.45,8.38,7.13,5.18,6.97
CCTTACGGGTCTCGAGGTTATAGCACGACGAGCG,0.0293,0.421,-0.197,0.31,-0.922,1.15,0.785,0.313,-0.359,-0.392
GGAACGAGGGCAAGTTGAGAGCAGAGTTTGATGG,1,0.529,-0.352,0.383,-0.627,1.72,0.945,1.34,0.0684,0.629
ATCTCTAGTTAAAAGTTCAGTGAATCCCGAGGAT,0.652,1.49,1.82,0.877,1.25,1.64,1.4,3.41,1.59,3.49
TCATATAGGTAAAAGGGGAAAGTCGGTGTGGTAA,1.2,0.984,0.33,1.32,0.445,3.75,6.27,6.98,6.37,7.9
TTAGCAAGGTGAGCTGAGGTCGTTGATCCAACTC,0.796,1.32,-0.635,0.393,-0.992,1.72,-0.0318,0.607,-0.48,0.182
GCTGCTAGGTCAACTGATGCTCAGCTAAAGCTCG,4.03,2.63,-0.106,1.88,-0.349,3.79,2.66,3.35,0.299,2.26
AGACTGAGGTTATACGTAGATCAGGGAAGAAAGT,1.99,2,0.184,1.55,-0.196,2.58,0.936,0.937,0.367,0.756
TCATATAGGTAACCAGGTGAAAGTCCGTAAGTTA,0.67,0.846,0.139,1.04,0.073,2.95,4.7,4.35,4.08,4.4
